Compound activity as filed in PubChem BioAssay.
Tau fibril FP: qHTS for Inhibitors of Tau Fibril Formation, Fluorescence Polarization; Microtubule-associated protein tau (Homo sapiens), P10636; K18 P301L tau heparin fibrillization, Alexa594 FP, 6 h; Potency, µM (series often up to 57.7 µM), without a hit: top-dose activity, negative = inhibition, actives largely listed as inhibitors; 0.39% of 280,000 active; AID 1468, 2008; further: nearly all actives have a fitted effect of over 55% in size
Target sequence (P10636 561-689 P618L limits assumed): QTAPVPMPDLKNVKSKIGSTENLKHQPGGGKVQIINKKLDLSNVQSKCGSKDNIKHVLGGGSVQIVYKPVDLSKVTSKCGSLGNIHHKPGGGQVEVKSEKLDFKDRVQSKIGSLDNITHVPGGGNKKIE
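Recombinant K18 P301L […], labeled with Alexa 594 at 0.24 uM over 15 uM unlabeled; heparin inducer 20 uM final; 37 C, 6 hr; FP endpoint.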
HPGD inh: qHTS Assay for Inhibitors of HPGD (15-Hydroxyprostaglandin Dehydrogenase); 15-hydroxyprostaglandin dehydrogenase [NAD(+)] (Homo sapiens), P15428; purified HPGD, NADH fluorescence kinetic, PGE2 substrate; Potency, µM, without a hit: at the highest dose activity change, negative = inhibition, hits mostly inhibitors; 4.3% of 150,000 active; active means well fitted inhibition curve with a large enough effect, not every such curve was filed as active; inconclusive means small, poorly fitted or top-dose-only effect, or another doubt; inactive means no such curve, though single readings can be large or run the other way
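NADH formation kinetics: reaction with 30 uM PGE2 and 1 mM NAD+ (final), 20 nM enzyme, Tris-HCl pH 8 with Tween 20, after 15 min compound preincubation at room temperature. Fluorescence change, last versus first of five reads.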
ALDH1A1 block: qHTS Assay for Inhibitors of Aldehyde Dehydrogenase 1 (ALDH1A1); Aldehyde dehydrogenase 1A1 (Homo sapiens), P00352; Purified ALDH1A1, NADH fluorescence, propionaldehyde substrate; Potency, µM (series often up to 75.3 µM), for inactives: at the top dose activity, negative = inhibition, usual class: inhibitors; 7.3% of 220,000 active; AID 1030, 2008; active means well fitted inhibition curve with a large enough effect, not every such curve was filed as active; inconclusive means small, poorly fitted or top-dose-only effect, or another doubt; inactive means no such curve, though single readings can be large or run the other way;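 further: plate controls were no enzyme wells and a reference inhibitor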
NPSR antag: qHTS Assay for Antagonists of the Neuropeptide S Receptor: cAMP Signal Transduction; Q6W5P4; CHO-NPSR cells, cAMP TR-FRET, antagonist mode; Potency, µM (top dose mostly 38.3 µM), for the others: at the top dose activity change, negative = inhibition, usual class: inhibitors; 1% of 220,000 active; further: nearly all actives have a fitted effect of over 50% in size
Target sequence (Q6W5P4 whole entry, looked up): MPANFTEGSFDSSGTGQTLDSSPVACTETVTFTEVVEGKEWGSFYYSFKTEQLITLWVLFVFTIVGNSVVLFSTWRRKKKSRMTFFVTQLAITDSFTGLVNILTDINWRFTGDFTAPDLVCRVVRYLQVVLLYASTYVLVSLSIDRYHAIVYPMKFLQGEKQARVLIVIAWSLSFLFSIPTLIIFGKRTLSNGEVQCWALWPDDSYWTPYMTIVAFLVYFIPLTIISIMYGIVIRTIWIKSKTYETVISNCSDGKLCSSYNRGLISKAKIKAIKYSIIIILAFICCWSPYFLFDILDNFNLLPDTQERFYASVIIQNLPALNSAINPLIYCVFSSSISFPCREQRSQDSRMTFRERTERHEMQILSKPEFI
Tau ThT inhib: qHTS for Inhibitors of Tau Fibril Formation, Thioflavin T Binding; Microtubule-associated protein tau (Homo sapiens), P10636; recombinant tau K18 P301L, heparin-induced fibrillization, ThT fluorescence; Potency, µM (top dose mostly 57.4 µM), without a hit: top-dose activity, negative = inhibition, most hits filed as inhibitors; 2.1% of 270,000 active; further: nearly all actives have a fitted effect of over 55% in size
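K18 P301L tau (15 uM + 0.24 uM Alexa 594-tagged), heparin 20 uM, NaOAc pH 7, 6 h 37 C; ThT 30 uM, 1 h RT, ex 450/em 510 nm.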
Tau fluor counter: Counterscreen qHTS for Inhibitors of Tau Fibril Formation, Fluorescence Polarization; tau K18 P301L (four-repeat tau fragment) Alexa594 fluorescence, heparin fibrillization; Potency, µM (top dose mostly 57.7 µM), without a hit: at the highest dose activity change, negative = decrease; 0.93% of 280,000 active; AID 1463, 2008; further: nearly all actives have a fitted effect of over 55% in size
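Human K18 P301L tau (15 uM unlabeled plus 0.24 uM Alexa 594-labeled, final) in 100 mM sodium acetate pH 7 was mixed with compound and 20 uM heparin and incubated 6 hr at 37 C.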
The depositor's hits bear a star; ? = inconclusive; / = not tested or not shown; [ ] = dose if it differs, or a comment. A selection: hits, their analogues and other compounds. The true share with any hit is near 9.5%. Unless noted, the call rests on the fitted dose curve; in most records, active means well fitted curve in the direction sought with a large enough effect; inconclusive means small, poorly fitted or top-dose-only effect, or another doubt; inactive means no such curve, though single readings can be large; an effect the other way counts as inactive or inconclusive. Unless noted, on the % scale 0 is the no-effect control and ±100 the full control effect; potency means the concentration at half of the fitted maximal effect.

SMILES	Tau fibril FP	HPGD inh	ALDH1A1 block	NPSR antag	Tau ThT inhib	Tau fluor counter
COc1ccc(N=Nc2nc3ccc(Br)cc3n2C)cc1	3%	-5%	?	-8%[46.1 µM]	1.6µM*	-22%
O=c1oc2cc(O)ccc2cc1-c1nc2c(s1)CCc1ccccc1-2	-19%	?	?	-6%	-9%	11µM*[quencher]
O=C(NCc1ccco1)C1CCN(C(=O)c2cc3sccc3n2Cc2ccc(Cl)cc2)CC1	4%	-6%	13µM*	?	-26%	-19%
COc1ccc(-c2onc(C)c2C)cc1S(=O)(=O)NCc1ccco1	-9%	/	/	/	-5%	-15%
CCSc1nnc(NC(=O)c2c(-c3ccccc3Cl)noc2C)s1	0%	-26%	11µM*	-9%[46.1 µM]	2%	-1%
O=C(O)Cc1c[nH]c2ccc(O)cc12	-17%	22µM*	?	?	-20%	-26%
CC[n+]1c(/C=C/c2c[nH]c3ccccc23)ccc2cc(C)ccc21	?	/	4%	13µM*	2µM*	1.3µM*[fluorescent]
CCNC(=S)N/N=C1\C(=O)c2cccc3cccc1c23	8%	-15%	10µM*	-13%[46.1 µM]	?	-21%
CCCCN1C(=O)/C(=C/C=C2\N(C)c3ccccc3C2(C)C)SC1=S	?	-9%	?	-9%[46.1 µM]	6.3µM*	-11%
COc1ccc(N/C=C2/CCCCC2=O)cc1	1%	25µM*	11µM*	3%[46.1 µM]	8%	0%
CCN1CCN(c2cc(C)c3cc(NC(=O)/C=C/c4ccc(OCCC(C)C)cc4)ccc3n2)CC1	5%	/	/	/	7.1µM*	?
CCOC(=O)c1cc([N+](=O)[O-])c([N+](=O)[O-])cc1NC(C)=O	-2%	22µM*	8.9µM*	10µM*	-5%	-11%
Cc1ccc(-n2c(N)c(C(=O)N3CCOCC3)sc2=S)cc1	2%	10µM*	3.2µM*	-10%[46.1 µM]	2%	5%
CCSc1nnc2nc3[nH]c4c(C)cccc4c3nn12	7%	/	14%	-28%	?	-2%
C(=N\Nc1nc2ccccc2[nH]1)/c1ccc2ncccc2c1	?	/	/	-31%	/	?
O=C1CCCC(=O)N1c1ccc(Oc2ccc(Cl)cc2)cc1	2%	-13%	?	14%	-5%	-7%
COC(=O)c1c(NC(=S)Nc2cc(OC)c(Cl)cc2OC)sc2c1CCCCC2	-2%	?	6.3µM*	-48%	8%	7%
Cc1ccc(S(=O)(=O)NCC(=O)OC(C)C(=O)Nc2ncc(Cl)cc2Cl)cc1 (stereo not drawn)	6%	-11%	-7%	-7%[46.1 µM]	-2%	2%
COc1ccc(Cl)cc1C(=O)CSc1nnnn1C1CCCC1	-1%	/	2µM*	-19%[46.1 µM]	-16%	-19%
CCN1C(=O)[C@H]2[C@H]3[C@H](O)[C@H](O)C/C(=N/O[C@@H]4O[C@@H](COC(C)=O)[C@@H](OC(C)=O)[C@@H](OC(C)=O)[C@H]4OC(C)=O)[C@H]3CC[C@@H]2C1=O	-12%[11.6 µM]	/	0%[13.5 µM]	/	0%[11.5 µM]	-2%[11.6 µM]
CC1=C(C(=O)Nc2ccc(Cl)cc2)C(c2cccs2)n2nnnc2N1 (stereo not drawn)	-1%	-10%	5µM*	-14%[46.1 µM]	-4%	-15%
O=C(O)C1CSC2(c3ccc(Br)cc3)CCC(=O)N12 (stereo not drawn)	-5%	/	5%	12%	6%	8%
O=C1c2ccccc2C(=O)N1CCCCN(C(=O)c1ccc([N+](=O)[O-])cc1)c1ccc(Cl)cc1	16%	-6%	1.6µM*	?	-11%	-19%
CCOc1ccccc1Nc1ccc(C(=O)O)cc1NC(C)=O	6%	22µM*	?	-5%[46.1 µM]	13%	9%
